Measurements from PubChem BioAssay AID1259415 (National Center for Advancing Translational Sciences (NCATS), 2018).
Hit rate of the full screen: of about 410,000 compounds, about 18,000 (4.4%) were called active. Another 7% or so got no clear call; they are omitted. The sample holds actives, similar compounds and a random draw of the others, so the mix is not that of the screen. Cut-off read from the data, not from the text of the source: active = activity change below about -60%; inconclusive = no clear call, values can overlap the other calls; inactive = above about -39%.

Test: qHTS Assay for inhibitors of the human cytomegalovirus (HCMV)
Conditions: HFF cells, HCMV-luciferase reporter, 72 h; at 57.5 µM; active compounds read low
Method in brief: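 Inhibition of viral replication was scored as loss of reporter luminescence in HFFs infected with HCMV-luciferase (MOI 1 PFU/cell) for 72 h; compounds tested at 2 doses, normalized to buffer and Salinomycin controls.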
% is set by controls: 0 for no effect and ±100 for the full control effect.

SMILES	activity change, negative = inhibition
COCC(C)n1c(SCC(=O)NC2CCCCC2C)nc2ccccc2c1=O (centres undefined)	-19.2% (inactive)
O=S(=O)(c1ccc(Br)c2ccccc12)N1CCOCC1	-15% (inactive)
O=C(CCNC(=O)c1ccc(Cl)cc1)NC1CCCc2ccccc21 (centres undefined)	-82% (active)
c1ccc(Cc2nn3c(Cn4cnc5ccccc54)nnc3s2)cc1	-65.2% (active)
CCOc1ccc(-c2cc(C(=O)N/N=C/c3ccc(O)cc3)c3ccccc3n2)cc1	-83% (active)
S=C(NCC1COc2ccccc2O1)Nc1ccc(Br)cc1 (centres undefined)	-67.8% (active)
O=C(CC1C(=O)N(c2ccccc2)C(=O)N1CCc1cccs1)Nc1ccc(F)cc1 (centres undefined)	-11.5% (inactive)
NS(=O)(=O)c1ccc(CCNC(=O)CCCCCn2c(=O)[nH]c3ccccc3c2=O)cc1	34% (inactive)
O=C(Cc1ccc(Cl)cc1)Nc1ccc2nn(-c3ccc(Cl)cc3)nc2c1	21.1% (inactive)
COc1cccc(-c2cc3nc(NCc4ccccc4OC)n(C)c(=O)c3s2)c1	-13.2% (inactive)
Cc1ccc(C)c(NC(=O)C2CCCN(S(=O)(=O)c3cn(C)cn3)C2)c1 (centres undefined)	44.9% (inactive)
Cc1ccc(-n2c(/C=C/c3cccc(C(F)(F)F)c3)nc3ccccc3c2=O)cc1	-5.7% (inactive)
CCNC(=O)CC1C(=O)N(c2ccc(F)cc2)C(=O)N1Cc1ccc(C)cc1 (centres undefined)	-4.44% (inactive)
COc1ccccc1-c1noc(CSc2nc(C)cc(=O)[nH]2)n1	-61.9% (active)
Cc1ccccc1-c1n[nH]c(=S)n1/N=C/c1ccc(-c2ccccc2Br)o1	-88.9% (active)
Cc1ccc(-c2cnc(C3CC3)o2)cc1S(=O)(=O)Nc1cccc(C)c1C	-35% (inactive)
CN1CCN(S(=O)(=O)c2ccc(N3CCN(c4ccccc4O)CC3)c([N+](=O)[O-])c2)CC1	-9.97% (inactive)
COc1ccc(CCNC(=O)c2cnc3sc(N4CCCCCC4)nn3c2=O)cc1OC	0.444% (inactive)
Cc1ccccc1-c1csc(C(O)c2cccc(Cl)c2)n1 (centres undefined)	-10.3% (inactive)
Cc1ccc2[nH]c(=O)c(CN3CCCCC3)c(-c3ccccc3)c2c1	11.7% (inactive)

SMILES	activity change, negative = inhibition
CCOC(=O)C1=NN(c2ccc(Cl)cc2)/C(=C/C2=NCCc3cc(OC)c(OC)cc32)S1	27.1% (inactive)
Cc1cccc(NC(=O)CN(c2ccc(C(C)C)cc2)S(=O)(=O)c2c(C)nn(C)c2C)c1C	-17.9% (inactive)
CN(CCc1ccccc1)c1ccc([N+](=O)[O-])cn1	12.9% (inactive)
CCOc1ccc(S(=O)(=O)NCCSc2ccccc2)cc1	43.7% (inactive)
CCOC(=O)C1C(=O)NCC1c1ccccc1 (centres undefined)	25.9% (inactive)
CCOc1ccc(CCNC(=O)CN(c2ccc(C)cc2)S(=O)(=O)N(C)C)cc1OCC	-14.8% (inactive)
CCOC(=O)C1=C(C)NC(SC)=NC1c1ccccc1 (centres undefined)	-75.9% (active)
CCN(CC)S(=O)(=O)c1ccc2c(c1)nc(CN(C)C(=O)Nc1ccc(Cl)cc1)n2C	9.69% (inactive)
NC1=NC(c2cc(F)cc(F)c2)n2c(nc3ccccc32)N1 (centres undefined)	-1.84% (inactive)
O=C(Nc1cc(-c2nc3ccccc3o2)ccc1Cl)c1cc([N+](=O)[O-])ccc1N1CCOCC1	17.1% (inactive)
O=C1CCCN1CCCNC(=S)Nc1ccc(F)c(Cl)c1	-22.1% (inactive)
Cc1ccc(Cn2c(=O)n(CCCC(=O)NCc3ccccc3Cl)c(=O)c3ccccc32)cc1	20.2% (inactive)
CCCN(CCC)CCNC(=O)c1ccc2c(c1)NC(=O)C(CS(=O)(=O)Cc1cccc(Br)c1)N2 (centres undefined)	-22.3% (inactive)
CCOC(=O)c1oc2ccc(S(=O)(=O)n3nc(-c4ccccc4OC)cc3N)cc2c1C	0.413% (inactive)
COc1cc2nc(SCc3ccc(F)cc3)n3nc(CCn4c(C)nc5ccccc54)nc3c2cc1OC	-1.21% (inactive)
CCCCN1C(=O)c2[nH]nc(-c3ccccc3O)c2C1c1cccc(OCc2ccccc2)c1 (centres undefined)	-19% (inactive)
C=C(C)CSc1nc(N)c2c3c(sc2n1)CCC3	31.9% (inactive)
C=CCN1C(=O)C(O)(CC(=O)c2ccccn2)c2ccccc21 (centres undefined)	51.3% (inactive)
CC(C)NS(=O)(=O)c1ccc(OCC(=O)NC2CCCCCC2)cc1	-39.9% (inactive)
COc1ccccc1NS(=O)(=O)c1ccc(C)c(C(=O)NCC(c2ccco2)N(C)C)c1 (centres undefined)	-6.15% (inactive)

SMILES	activity change, negative = inhibition
CCC(=O)N1CCc2cc(Br)c(S(=O)(=O)NCCN3CCCCC3CC)cc21 (centres undefined)	-8.58% (inactive)
COc1ccc(S(=O)(=O)N(C)CC(=O)Nc2ccc3c(c2)OCCO3)cc1OC	51.4% (inactive)
Cc1cccc(OCCCC(=O)Nc2ccc(S(=O)(=O)N3CCCC3)cc2)c1	10.4% (inactive)
CCOc1ccccc1NC(=O)C1CCCN(S(=O)(=O)c2ccccc2)C1 (centres undefined)	-62% (active)
CN1CN(C)c2ccc([N+](=O)[O-])c3cccc1c23	-90% (active)
COC(=O)[C@]12CCCCC=C1N(Cc1cccc3ccccc13)C(=O)[C@H](CC(=O)N1CCOCC1)C2	12.2% (inactive)
CCc1cc2c(-c3ccccc3)cc(=O)oc2c2c1OCN(Cc1ccc(C)cc1)C2	0.791% (inactive)
CCOc1ccc(CCNC(=O)c2csc3c2CCCCC3)cc1	-5.3% (inactive)
COC(=O)C(C)N(C#N)c1nc(C)nc(C)n1 (centres undefined)	-110% (active)
O=C(Cn1c(=O)n(-c2ccc(F)cc2)c(=O)c2sc3ccccc3c21)NC1CCCC1	-5.96% (inactive)
NC(=O)c1ccc(NC(=O)COC(=O)c2c3c(nc4ccccc24)/C(=C\c2ccc4c(c2)OCO4)CCC3)cc1	-90.6% (active)
Cc1cccc(C(CC(=O)NCC2(c3ccccc3)CCCC2)c2ccccc2)c1O (centres undefined)	-38.6% (inactive)
O=C(NC1(C(F)(F)F)NC(=O)N(Cc2cccnc2)C1=O)c1ccccc1Cl (centres undefined)	-16% (inactive)
CCOC(=O)CSC1=C(C#N)C(c2sccc2C)CC(=O)N1 (centres undefined)	-85.4% (active)
CSc1ncc(C(=O)NCc2ccccc2Cl)c(C(F)(F)F)n1	-2.41% (inactive)
COc1ccc(S(=O)(=O)N2CCOCC2)cc1NC(=O)CSc1cc(C)ccc1C	-10.1% (inactive)
CCc1nn(CC(=O)N2CCN(c3cccc(C(F)(F)F)c3)CC2)c(=O)c2cc3occc3n12	-6.95% (inactive)
O=C(CN(Cc1ccccc1)C(=O)CCC(=O)Nc1ccccn1)NCCc1ccccc1	18.2% (inactive)
COc1ccc(Cl)cc1NC(=O)CN(C)C(=O)c1cc(-c2cccs2)nn1-c1ccccc1	-21.5% (inactive)
